Assay results as given in PubChem BioAssay AID1159580 (chemical genetic matrix, 2015).
The whole screen tested about 5,500 compounds, of which about 2,000 (36%) were called active. Not shown: some 18% with an inconclusive outcome. Rule as the data show it: active = normalized growth mostly below about 0.91 (no sharp cut-off); inconclusive = no clear call, values can overlap the other calls; inactive = mostly above about 0.92. Some of the results follow.

Assay: chemical genetic growth profiling, strain panel (AID 1159580);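 also: tested at 20 µM; growth read once vehicle control cultures reached saturation at 30 °C; 1 = growth at the plate median or of vehicle wells; lower values mean less growth of the strain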
Details: growth OD

Measured: normalized growth

C=C[C@@](C)(O)CCC1C(=C)C[C@H](O)C2C(C)(C)CCCC12C (some centres not stated)
inactive: S. cerevisiae deletion strains, locus YJR075W, strain HOC1, active compounds read low 1.01 | S. cerevisiae deletion strains, locus YKL009W, strain mrt4, active compounds read low 1.01 | S. cerevisiae deletion strains, locus YKL068W, active compounds read low 1.01 | S. cerevisiae deletion strains, locus YKL085W, strain MDH1 (second series), active compounds read low 1.02 | S. cerevisiae deletion strains, locus YKL085W, strain MDH1, active compounds read low 1.02 | S. cerevisiae deletion strains, locus YKL160W, strain elf1, active compounds read low 0.981 | S. cerevisiae deletion strains, locus YKL190W, strain CNB1, active compounds read low 1.01 | S. cerevisiae deletion strains, locus YKR001C, strain vps1, active compounds read low 1.01 | S. cerevisiae deletion strains, locus YKR026C, strain gcn3, active compounds read low 0.992 | S. cerevisiae deletion strains, locus YKR091W, strain srl3, active compounds read low 0.991 | S. cerevisiae deletion strains, locus YLL001W, strain dnm1, active compounds read low 0.97 | S. cerevisiae deletion strains, locus YLL026W, active compounds read low 0.998 | S. cerevisiae deletion strains, locus YLL041C, strain sdh2, active compounds read low 0.984 | S. cerevisiae deletion strains, locus YLR027C, strain aat2, active compounds read low 0.995 | S. cerevisiae deletion strains, locus YLR039C, strain RIC1, active compounds read low 0.949 | S. cerevisiae deletion strains, locus YLR058C, strain SHM2, active compounds read low 1.01 | S. cerevisiae deletion strains, locus YLR102C, strain apc9, active compounds read low 1.03 | S. cerevisiae deletion strains, locus YLR113W, strain HOG1, active compounds read low 0.867 | S. cerevisiae deletion strains, locus YLR221C, strain rsa3, active compounds read low 0.968 | S. cerevisiae deletion strains, locus YLR258W, strain gsy2, active compounds read low 0.983 | S. cerevisiae deletion strains, locus YLR262C, strain YPT6 (second series), active compounds read low 0.876 | S. cerevisiae deletion strains, locus YLR262C, strain YPT6, active compounds read low 0.943 | S. cerevisiae deletion strains, locus YLR268W, strain sec22, active compounds read low 1.01 | S. cerevisiae deletion strains, locus YLR320W, strain mms22, active compounds read low 0.946 | S. cerevisiae deletion strains, locus YLR330W, strain CHS5, active compounds read low 1.01 | S. cerevisiae deletion strains, locus YLR342W, strain FKS1 (second series), active compounds read low 0.985 | S. cerevisiae deletion strains, locus YLR342W, strain FKS1, active compounds read low 0.976 | S. cerevisiae deletion strains, locus YLR357W, strain rsc2, active compounds read low 1.01 | S. cerevisiae deletion strains, locus YLR370C, strain arc18, active compounds read low 0.976 | S. cerevisiae deletion strains, locus YLR371W, strain rom2, active compounds read low 1.04 | S. cerevisiae deletion strains, locus YLR384C, strain iki3, active compounds read low 0.98 | S. cerevisiae deletion strains, locus YLR418C, strain cdc73, active compounds read low 0.994 | S. cerevisiae deletion strains, locus YML016C, strain PPZ1, active compounds read low 1 | S. cerevisiae deletion strains, locus YML032C, strain rad52, active compounds read low 1.05 | S. cerevisiae deletion strains, locus YML120C, strain ndi1, active compounds read low 0.99 | S. cerevisiae deletion strains, locus YML124C, strain tub3, active compounds read low 1.02 | S. cerevisiae deletion strains, locus YMR058W, strain fet3, active compounds read low 0.995 | S. cerevisiae deletion strains, locus YMR078C, strain ctf18, active compounds read low 1.03 | S. cerevisiae deletion strains, locus YMR125W, strain sto1, active compounds read low 1.01 | S. cerevisiae deletion strains, locus YMR129W, active compounds read low 0.985 | S. cerevisiae deletion strains, locus YMR205C, strain PFK2, active compounds read low 0.934 | S. cerevisiae deletion strains, locus YMR223W, strain ubp8, active compounds read low 1.02 | S. cerevisiae deletion strains, locus YMR231W, strain pep5, active compounds read low 0.999 | S. cerevisiae deletion strains, locus YMR263W, strain SAP30, active compounds read low 1.01 | S. cerevisiae deletion strains, locus YMR307W, strain GAS1, active compounds read low 1.01 | S. cerevisiae deletion strains, locus YNL067W, strain RPL9B, active compounds read low 0.996 | S. cerevisiae deletion strains, locus YNL071W, strain lat1, active compounds read low 0.928 | S. cerevisiae deletion strains, locus YNL128W, strain TEP1, active compounds read low 1.01 | S. cerevisiae deletion strains, locus YNL153C, strain GIM3, active compounds read low 1.01 | S. cerevisiae deletion strains, locus YNL183C, strain NPR1, active compounds read low 0.923 | S. cerevisiae deletion strains, locus YNL209W, strain ssb2, active compounds read low 0.998 | S. cerevisiae deletion strains, locus YNL233W, strain BNI4, active compounds read low 1.02 | S. cerevisiae deletion strains, locus YNL248C, strain rpa49, active compounds read low 0.984 | S. cerevisiae deletion strains, locus YNL250W, strain rad50, active compounds read low 1.03 | S. cerevisiae deletion strains, locus YNL271C, strain bni1, active compounds read low 1.03 | S. cerevisiae deletion strains, locus YNL298W, strain CLA4, active compounds read low 1.02 | S. cerevisiae deletion strains, locus YNL307C, strain MCK1, active compounds read low 1 | S. cerevisiae deletion strains, locus YNL322C, strain KRE1 (second series), active compounds read low 0.986 | S. cerevisiae deletion strains, locus YNL322C, strain KRE1, active compounds read low 1.01 | S. cerevisiae deletion strains, locus YNR049C, strain mso1, active compounds read low 0.994 | S. cerevisiae deletion strains, locus YNR052C, strain pop2, active compounds read low 1.02 | S. cerevisiae deletion strains, locus YOL006C, strain TOP1, active compounds read low 0.935 | S. cerevisiae deletion strains, locus YOL012C, strain htz1 1.27 | S. cerevisiae deletion strains, locus YOL147C, strain pex11, active compounds read low 1.02 | S. cerevisiae deletion strains, locus YOR001W, strain rrp6, active compounds read low 0.984 | S. cerevisiae deletion strains, locus YOR061W, strain CKA2, active compounds read low 1.01 | S. cerevisiae deletion strains, locus YOR069W, strain VPS5, active compounds read low 1.01 | S. cerevisiae deletion strains, locus YOR070C, strain gyp1, active compounds read low 0.986 | S. cerevisiae deletion strains, locus YOR080W, strain dia2, active compounds read low 0.998 | S. cerevisiae deletion strains, locus YOR083W, strain WHI5, active compounds read low 0.964 | S. cerevisiae deletion strains, locus YOR106W, strain vam3, active compounds read low 0.978 | S. cerevisiae deletion strains, locus YOR136W, strain idh2, active compounds read low 1.03 | S. cerevisiae deletion strains, locus YOR144C, strain elg1, active compounds read low 1.02 | S. cerevisiae deletion strains, locus YOR184W, strain ser1, active compounds read low 1.01 | S. cerevisiae deletion strains, locus YOR231W, strain MKK1, active compounds read low 0.923 | S. cerevisiae deletion strains, locus YOR265W, strain rbl2, active compounds read low 0.992 | S. cerevisiae deletion strains, locus YOR270C, strain vph1, active compounds read low 0.886 | S. cerevisiae deletion strains, locus YOR290C, strain snf2, active compounds read low 0.934 | S. cerevisiae deletion strains, locus YOR316C, strain cot1, active compounds read low 1.03 | S. cerevisiae deletion strains, locus YPL051W, strain arl3, active compounds read low 0.975 | S. cerevisiae deletion strains, locus YPL055C, strain LGE1, active compounds read low 1.01 | S. cerevisiae deletion strains, locus YPL078C, strain atp4, active compounds read low 0.978 | S. cerevisiae deletion strains, locus YPL106C, strain sse1, active compounds read low 1.03 | S. cerevisiae deletion strains, locus YPL240C, strain hsp82, active compounds read low 0.984 | S. cerevisiae deletion strains, locus YPL241C, strain CIN2, active compounds read low 1.01 | S. cerevisiae deletion strains, locus YPL256C, strain CLN2, active compounds read low 0.953 | S. cerevisiae deletion strains, locus YPR119W, strain clb2, active compounds read low 1.03 | S. cerevisiae deletion strains, locus YPR141C, strain kar3, active compounds read low 1.03 | S. cerevisiae deletion strains, locus YPR163C, strain tif3, active compounds read low 1.02 | S. cerevisiae deletion strains, locus YPR167C, strain met16, active compounds read low 1.02 | S. cerevisiae deletion strains, strain wtn01, active compounds read low 1.02 | S. cerevisiae strains, strain wild type, active compounds read low 1.01
